According to the supplement of paper PMC4894684:
Where a name gives a salt, the structure may show the parent alone. ± gives the standard deviation of the averaged measurements. Out of some 1,000 compounds screened, about 15 (2%) showed an effect of 50% or more. Only a selection was taken, and strong results are over-represented in it overall.

Test system: HFF
Assay: uninfected host cell viability relative to vehicle control; higher = less host cell toxicity
Conditions: 5 µM; 72 h; oxygen 21 %

| Compound | uninfected host cell viability [%] |
| --- | --- |
| OC(CCCN1CCN(c2ncc(F)cn2)CC1)c1ccc(F)cc1 (stereo not given) | 110 ± 17 |
| CCCCC[C@H](O)/C=C/[C@H]1[C@H](O)CC(=O)[C@@H]1CCCCCCC(=O)O [Alprostadil] | 91.7 ± 4.5 |
| NC(=O)CCCCn1ccc(NC(N)=NCC(F)(F)F)n1 | 85.9 ± 2.3 |
| CCCCCCNC(=O)Nc1ccc(S(=O)(=O)Nc2ccc(CCNC[C@H](O)COc3ccc(O)cc3)cc2)cc1 | 83.4 ± 2.5 |
| C[C@H](NC(=O)c1sccc1OCc1ccc(Cl)cc1)c1ccccc1 | 115 ± 1.5 |
| O=C1NN(C(=O)Nc2ccc(Br)cc2)[C@@H](c2ccccc2)[C@@H]1c1ccccc1 | 91.67 ± 0.67 |
| COC(=O)c1sccc1S(=O)(=O)Nc1ccc(Nc2ccccc2)cc1OC | 77.8 ± 0.79 |
| COC(=O)C1=C(C)NC(C)=C(C(=O)OCCCN2CCC(c3ccccc3)(c3ccccc3)CC2)[C@H]1c1cccc([N+](=O)[O-])c1 [(S)-(+)-Niguldipine hydrochloride] | 76.95 ± 0.17 |
| CN1CC(=O)N=C1NC(=O)Nc1cccc(Cl)c1 [Fenobam] | 80.93 ± 0.68 |
| COC(=O)C1=C(C)NC(C)=C(C(=O)OC(C)C)C1c1cccc2nonc12 (stereo not given) [Isradipine] | 104 ± 7.9 |
| CC(C)c1onc(-c2c(Cl)cccc2Cl)c1COc1ccc(/C=C/c2cccc(C(=O)O)c2)c(Cl)c1 | 96.2 ± 2.9 |
| NCCNC(=O)c1ccc(Cl)cn1 [Lazabemide hydrochloride] | 94.7 ± 1.2 |
| O=C(O)c1ccc(-c2c[nH]c3ncc(-c4ccccc4)cc23)cc1C1CCCC1 | 109 ± 2.2 |
| COc1ccc2[nH]c([S+]([O-])Cc3ncc(C)c(OC)c3C)nc2c1 (stereo not drawn) [Omeprazole] | 85.1 ± 2.2 |
| COCC(=O)O[C@]1(CCN(C)CCCc2nc3ccccc3[nH]2)CCc2cc(F)ccc2[C@@H]1C(C)C [Mibefradil dihydrochloride] | 79.7 ± 4.6 |
| CC(C)c1ccc2c(c1)CC[C@H]1[C@](C)(CN)CCC[C@]21C [Lylamine hydrochloride] | 87.8 ± 1.4 |
| COc1ccc(NS(=O)(=O)c2ccc(I)cc2)cc1N1CCN(C)CC1 | 81.6 ± 2.9 |
| COc1ccc(NC(=O)c2ccc(-c3ccc(-c4noc(C)n4)cc3C)cc2)cc1OCCN(C)C | 36.9 ± 27 |
| O=c1cc(N2CCOCC2)oc2c1ccc1ccccc12 | 82.9 ± 0.9 |
| CN(CC[C@@H](Oc1ccc(-c2ccccc2)cc1)c1ccc(F)cc1)CC(=O)O [ALX 5407 hydrochloride] | 89.7 ± 7.4 |
| CCCCN1CCCC1CNC(=O)c1cc(C#N)c2ccccc2c1OC (stereo not drawn) [Nafadotride] | 84.8 ± 2.4 |
| CCCCCCCCc1ccc(-c2ccc(C(=O)O)cc2)cc1 | 85.5 ± 5 |
| O=C(NCCCN1CCCCCC1)C(c1ccccc1)C1CCCCC1 (stereo not given) | 88.8 ± 4.6 |
| CC(Oc1ccc(O)cc1)(P(=O)(O)O)P(=O)(O)O | 95.3 ± 1.8 |
| O=C(O)CC/C=C\C[C@H]1CO[C@@H](c2ccccc2Cl)O[C@H]1c1ccccc1O | 98.6 ± 1.1 |
